Among all 2,100 compounds or so, about 770 (37%) were called active. The list shows a part of the results. A number with no mark means an inactive call.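 The calls were made as follows: active = by-eye trace score of 1 for enhancers or -1 for inhibitors, so actives lie on both sides (some results past the limit were not filed as active); inactive = score 0, or 3 fluorescent, or 4 baseline rise.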
Molecular target: G protein-activated inward rectifier potassium channel 2 (Homo sapiens) + G protein-activated inward rectifier potassium channel 1 (Homo sapiens) (UniProt P48051+P48549)
Sequence (P48051 whole entry, looked up): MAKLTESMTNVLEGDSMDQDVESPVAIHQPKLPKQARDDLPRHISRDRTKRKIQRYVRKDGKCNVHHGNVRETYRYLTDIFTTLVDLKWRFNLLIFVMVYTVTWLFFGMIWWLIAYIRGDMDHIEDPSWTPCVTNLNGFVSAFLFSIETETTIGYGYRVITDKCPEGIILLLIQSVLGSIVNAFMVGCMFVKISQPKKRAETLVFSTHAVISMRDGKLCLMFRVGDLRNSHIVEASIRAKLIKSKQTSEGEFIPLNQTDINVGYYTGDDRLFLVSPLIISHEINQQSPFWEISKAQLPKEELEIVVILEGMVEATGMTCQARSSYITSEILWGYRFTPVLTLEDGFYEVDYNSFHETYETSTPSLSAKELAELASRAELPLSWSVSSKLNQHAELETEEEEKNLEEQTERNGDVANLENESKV
Sequence (P48549 whole entry, looked up): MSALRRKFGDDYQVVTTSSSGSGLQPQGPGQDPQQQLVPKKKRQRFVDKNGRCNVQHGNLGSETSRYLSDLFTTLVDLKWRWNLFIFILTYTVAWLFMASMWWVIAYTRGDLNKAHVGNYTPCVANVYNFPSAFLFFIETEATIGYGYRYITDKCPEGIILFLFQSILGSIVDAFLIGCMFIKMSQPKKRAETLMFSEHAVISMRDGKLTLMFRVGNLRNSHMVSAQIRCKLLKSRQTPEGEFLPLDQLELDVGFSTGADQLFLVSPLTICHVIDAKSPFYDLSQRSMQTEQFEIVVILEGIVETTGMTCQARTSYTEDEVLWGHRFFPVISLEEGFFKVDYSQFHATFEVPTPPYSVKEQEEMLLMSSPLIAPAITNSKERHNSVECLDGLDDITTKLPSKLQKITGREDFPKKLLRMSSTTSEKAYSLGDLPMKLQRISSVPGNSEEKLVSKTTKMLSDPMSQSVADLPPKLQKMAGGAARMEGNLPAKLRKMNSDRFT
Experiment: GIRK1/2 thallium flux modulators, retest, confirmation, cell-based, HEK293 rmGlu8/hGIRK1/2, FluoZin-2 (AID 623911)
Details: HEK293 rmGlu8/hGIRK1/2, thallium flux FluoZin-2; actives lie on both sides; glutamate co-added at its EC20 level

Question: `O=C(CSc1nnc(-c2cccnc2)o1)OC1CCCCC1` was tested. Which manual score did it give?
Answer: 0

Question: With `O=C(NC(=S)NCc1ccccc1)c1ccccc1F` as the compound, how does the manual score read?
Answer: 0.5

Question: `CC1=C(n2nnc3ccccc32)C(c2ccccc2)C(C#N)=C(N)O1` (stereo unspecified) was tested. Which manual score did it give?
Answer: 0

Question: With `CC1(C)Cc2cccc(OCC(=O)Nc3ccccc3N3CCOCC3)c2O1` as the compound, how does the manual score read?
Answer: -0.5

Question: For `CC(=O)c1c(C(C)=O)c(C)n(-c2nc(-c3cccs3)c(C)s2)c1C`, which manual score is on record?
Answer: -1 (active)

Question: With `CN(C)c1nc2n(c(=O)n1)C(C#N)CS2` (stereo unspecified) as the compound, how does the manual score read?
Answer: 0

Question: How did the manual score turn out when `Cc1ccc(NC(=S)Nc2ccc(Cl)c(Cl)c2)c(OC(F)F)c1` was run?
Answer: 1 (active)

Question: For `Cc1ccc(N2C(=S)N=C(Nc3ccccc3C)C23CCOC(C)(C)C3)cc1` (stereo unspecified), which manual score is on record?
Answer: 1 (active)

Question: How did the manual score turn out when `CCOc1ccc2nc(/N=C/c3c(C)[nH]n(-c4ccc(C)cc4)c3=O)sc2c1` was run?
Answer: 1 (active)

Question: Which manual score does the source give for `Nn1c(SC/C=C/c2ccccc2)nnc1-c1ccccn1` here?
Answer: 0

Question: For `CCN(CC)c1ccc(NC(=O)c2nc3nc(C)cc(C(F)F)n3n2)cc1`, which manual score is on record?
Answer: 0

Question: `CCCOC(=O)c1ccc(NC(=O)c2ccoc2C)cc1` was tested. Which manual score did it give?
Answer: 0.5

Question: `CCOC(=O)c1ccc(NC(=S)NC(=O)COc2ccccc2)cc1` was tested. Which manual score did it give?
Answer: 0.5

Question: For `CN1CCN(CC(=O)N2c3ccccc3C(C)(c3ccc(Cl)cc3)CC2(C)C)CC1` (stereo unspecified), which manual score is on record?
Answer: -1 (active)

Question: `CC(C)n1c(CCC(=O)O)ccc1-c1ccccc1` was tested. Which manual score did it give?
Answer: 0

Question: `CS(=O)(=O)N(CC(=O)NCc1ccco1)c1ccc(Cl)c(C(F)(F)F)c1` was tested. Which manual score did it give?
Answer: 0

Question: How did the manual score turn out when `CCCN(CCC)C(=S)NC(=O)c1ccc(Cl)cc1Cl` was run?
Answer: 1 (active)

Question: With `CCc1ccc(-c2nc(CN3CCC(C(=O)NCc4ccco4)CC3)c(C)o2)cc1` as the compound, how does the manual score read?
Answer: -1 (active)

Question: With `CC1(C)CC(c2nc(-c3ccc(Br)cc3)cs2)CCS1` (stereo unspecified) as the compound, how does the manual score read?
Answer: 0

Question: With `CCCn1c(C)cc(/C=C(\C#N)C(=O)OCC(=O)Nc2cccc(OC)c2)c1C` as the compound, how does the manual score read?
Answer: 1 (active)

Question: How did the manual score turn out when `Cc1ccc(OCC(=O)NNC(=O)C(C)Sc2ncnc3sc(C)c(C)c23)cc1` (stereo unspecified) was run?
Answer: 1 (active)

Question: `CC(C)CCNC(=O)C(C)N(Cc1ccc(F)cc1)C(=O)c1ccc(CN2CCCCC2)o1` (stereo unspecified) was tested. Which manual score did it give?
Answer: -1 (active)

Question: Which manual score does the source give for `CCCc1cc(-c2n[nH]c(=S)n2CC(C)C)cs1` here?
Answer: 0

Question: For `Cc1onc(-c2c(F)cccc2Cl)c1C(=O)OCn1nnc2ccccc2c1=O`, which manual score is on record?
Answer: -1 (active)

Question: Which manual score does the source give for `COc1ccc(Nc2nc(-c3cccc([N+](=O)[O-])c3)nc3ccccc23)cc1` here?
Answer: 0

Question: Which manual score does the source give for `Cc1ccc(C(=O)CC(=O)COc2ccc(Cl)cc2)cc1` here?
Answer: 0

Question: Which manual score does the source give for `COc1ccc(Cn2c(=S)[nH]c3ccsc3c2=O)cc1` here?
Answer: 1 (active)

Question: How did the manual score turn out when `CCOc1ccc(C(=O)CN2CCN(S(=O)(=O)c3ccc(Br)cc3)CC2)cc1` was run?
Answer: 0

Question: `CCN(CC)C(=O)CSc1ncnc2sc(-c3ccccc3)cc12` was tested. Which manual score did it give?
Answer: 0

Question: Which manual score does the source give for `COc1cccc(C(=O)NC(=S)Nc2ccc([N+](=O)[O-])cc2C)c1` here?
Answer: 0

Question: `COc1ccc(-c2nnc(NC(=O)c3ccc(S(=O)(=O)N4CCCc5ccccc54)cc3)o2)cc1` was tested. Which manual score did it give?
Answer: 0

Question: How did the manual score turn out when `CC1CCCC(n2c(=S)[nH]c3ccccc3c2=O)C1C` (stereo unspecified) was run?
Answer: 3

Question: For `O=C(O)c1cccc(Nc2nc(N3CCOCC3)nc(N3CCOCC3)n2)c1`, which manual score is on record?
Answer: 0

Question: Which manual score does the source give for `CC1(C)CC2CC(C)(CN2C(=S)NC(=O)c2ccccc2Cl)C1` (stereo unspecified) here?
Answer: 1 (active)

Question: `Cc1cc(C)nc(Sc2ncnc3sc4c(c23)CCC4)n1` was tested. Which manual score did it give?
Answer: 0

Question: How did the manual score turn out when `CC1=C(C(=O)Nc2cccnc2)C(c2ccc3c(c2)OCO3)C2=C(CCCC2=O)N1` (stereo unspecified) was run?
Answer: -0.5

Question: Which manual score does the source give for `O=C(CSc1nc(O)cc(=O)n1-c1ccccc1)N1CCCCC1` here?
Answer: 0

Question: Which manual score does the source give for `CSc1ccccc1NC(=O)Nc1ccc(Cl)cc1` here?
Answer: 1 (active)

Question: With `O=c1c2cc(Br)ccc2nc(-c2cccc(C(F)(F)F)c2)n1O` as the compound, how does the manual score read?
Answer: 1 (active)

Question: For `CC(C)C1Cc2c(sc3c2c(=O)n(Cc2ccccc2)c2nncn32)CO1` (stereo unspecified), which manual score is on record?
Answer: 1 (active)

Question: With `COC(=O)C(C)Sc1nc2c(c(=O)n(C)c(=O)n2C)n1Cc1cccc(C)c1` (stereo unspecified) as the compound, how does the manual score read?
Answer: 0

Question: How did the manual score turn out when `O=C(COc1ccc(Cl)cc1Cl)NNC(=S)Nc1ccc(F)cc1` was run?
Answer: 0

Question: With `Oc1c(Cl)cc(Cl)c2c1NCCC2` as the compound, how does the manual score read?
Answer: 0

Question: `O=S(=O)(Nc1nc(-c2sccc2Cl)cs1)c1cc(Cl)ccc1Cl` was tested. Which manual score did it give?
Answer: 0

Question: With `O=c1[nH]c(CS(=O)(=O)c2ccccc2)nc2ccccc12` as the compound, how does the manual score read?
Answer: 0

Question: With `CC(C)(C)C(=O)/C=c1\[nH]c(=O)/c(=C\c2ccc(F)cc2)s1` as the compound, how does the manual score read?
Answer: 0

Question: `COC(=O)c1c(NS(=O)(=O)c2ccc(C)cc2)sc2c1CCC(C)C2` (stereo unspecified) was tested. Which manual score did it give?
Answer: 0

Question: How did the manual score turn out when `CCOC(=O)Cc1csc(NC(=S)NC(=O)C(C)(C)C)n1` was run?
Answer: 1 (active)

Question: With `O=S(=O)(Nc1ccc(S(=O)(=O)Nc2cccc3ccccc23)cc1)c1ccccc1` as the compound, how does the manual score read?
Answer: 0

Question: With `CCn1c(=O)c(C(=O)NCCCO)c(O)c2ccccc21` as the compound, how does the manual score read?
Answer: 0

Question: How did the manual score turn out when `O=C(NC(=S)Nc1ccc(N2CCCCC2)c(Cl)c1)c1cccs1` was run?
Answer: 0

Question: How did the manual score turn out when `COc1cc(OC)cc(C(=O)Nc2nc(-c3ccccc3)c(-c3ccccc3)o2)c1` was run?
Answer: 0

Question: With `CCCCN(CCCC)S(=O)(=O)c1ccc(NC(=O)c2ccc([N+](=O)[O-])cc2Cl)cc1` as the compound, how does the manual score read?
Answer: 0

Question: `CCOC(=O)c1ccc(NC(=S)NC2CCCC2)cc1` was tested. Which manual score did it give?
Answer: 1 (active)

Question: How did the manual score turn out when `CCc1cccc(NC(=O)CCSCCC(=O)Nc2cccc(CC)c2)c1` was run?
Answer: 0

Question: Which manual score does the source give for `COc1cc(OC)cc(-c2nnc(Nc3nc4c(F)cccc4s3)o2)c1` here?
Answer: 0

Question: How did the manual score turn out when `O=C(Oc1ccccc1C(=S)N1CCCCC1)c1cc([N+](=O)[O-])cc([N+](=O)[O-])c1` was run?
Answer: -1 (active)

Question: `CC(C)Cn1cnc2sc3c(c2c1=N)CCCC3` was tested. Which manual score did it give?
Answer: -1 (active)

Question: Which manual score does the source give for `Cc1ccc(-n2nc(-c3cccs3)cc2C(=O)NCC2CCCO2)c(C)c1` (stereo unspecified) here?
Answer: -1 (active)

Question: With `CCOC(=O)N1CCN(c2ccc3nnnn3n2)CC1` as the compound, how does the manual score read?
Answer: 0

Question: With `COc1ccc(Nc2nnc(Cc3ccccc3)c(=O)[nH]2)c(OC)c1` as the compound, how does the manual score read?
Answer: 1 (active)

Question: How did the manual score turn out when `c1cn(CC2(Cn3ccnc3)COC2)cn1` was run?
Answer: 0

Question: For `COc1ccccc1-n1cnnc1SCC(=O)c1cc(C)n(Cc2cccs2)c1C`, which manual score is on record?
Answer: -1 (active)

Question: For `COc1cc(/C=C2\S/C(=N/S(=O)(=O)c3ccc(C)cc3)NC2=O)c([N+](=O)[O-])cc1OC`, which manual score is on record?
Answer: 0

Question: How did the manual score turn out when `CC(=O)c1c(N2CCCC2)[nH]c(-c2ccccc2)nc1=S` was run?
Answer: 1 (active)

Question: For `O=C(c1oc(=O)c2ccccc2c1-c1ccccc1)N1CCN(C2CCCCC2)CC1`, which manual score is on record?
Answer: -1 (active)
